Casp6 inh = human caspase-6 inhibitors, primary screen, biochemical, VEID-R110 fluorescence, single point, set 2 | P55212 | purified caspase-6, Z-VEID-R110 cleavage fluorescence | inhibition, % at 12.5 µM | actives 0.53% (n = 350,000);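 active means mean inhibition across replicates at least about 35%, with every replicate also reaching that limit, limit read from the data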;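 further: 0% = median of neutral control wells and 100% = no fluorescence left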
Target sequence (P55212 24-179 limits assumed): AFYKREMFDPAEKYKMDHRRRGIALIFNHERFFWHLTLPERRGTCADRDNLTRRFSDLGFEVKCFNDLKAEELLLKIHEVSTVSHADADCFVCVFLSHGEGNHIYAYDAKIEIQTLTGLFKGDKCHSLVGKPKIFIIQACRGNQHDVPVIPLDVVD
Target sequence (P55212 194-293 limits assumed): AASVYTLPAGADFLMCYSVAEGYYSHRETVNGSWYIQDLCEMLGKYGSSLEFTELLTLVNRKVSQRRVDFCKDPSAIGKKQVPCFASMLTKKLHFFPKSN
PglD DTNB = C. jejuni PglD acetyltransferase inhibitors, primary screen, biochemical, DTNB colorimetric, single point; actives 0.098% (n = 360,000); purified PglD enzyme, DTNB colorimetric CoA detection; UDP-N-acetylbacillosamine N-acetyltransferase PglD (Campylobacter jejuni); inhibition, % at 12.5 µM; AID 602405, 2012; in the data active means inhibition above about 16%, passing the limit was not always enough
NSD2 HMT inh = NSD2 histone methyltransferase inhibitors, primary screen, biochemical, AlphaScreen, single concentration, set 2; NSD2 peptide methylation, 120 min; Histone-lysine N-methyltransferase NSD2 (Homo sapiens), O96028; actives 0.54% (n = 310,000); inhibition, % at 12.5 µM; in the data active means inhibition above about 50%
ALR inh = inhibitors of human ALR sulfhydryl oxidase, primary screen, biochemical, H2O2 detection, HRP-luminol luminescence, single point. purified ALR, DTT oxidation. inhibition, % (no concentration beside the values). actives 3.8% (n = 290,000). AID 485317, 2010;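 active means mean replicate inhibition above about 79%, with every replicate also reaching it, limit read from the data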
HIV Env fusion = inhibitors of HIV-1 Env-driven cell-cell fusion, primary screen, HeLa-JRFL effector, CEM21 target cells, luciferase | inhibition, % at 12.3 µM | AID 651610, 2012 | actives 1.1% (n = 360,000);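 active means mean replicate inhibition score of at least 50 and every replicate individually at or above 50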;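 further: 0% = plate neutral controls and 100% = maraviroc near 300 nM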
CFTR F508del cor = F508del CFTR correction, initial screen, CFBE line, single point; CFBE cells, YFP halide quenching; stimulated with forskolin plus potentiator P3; % fluorescence drop versus neutral controls; activity (quench increase), % at 7.58 µM; actives 0.36% (n = 350,000);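 active means mean added fluorescence quench of at least 8% versus neutral control, with both replicates also reaching 8%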;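 further: cells transiently co-express mutant CFTR-F508del with the halide-sensitive YFP; corrector assay measuring rescue of mutant channel to the surface after 24 h compound exposure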
Alpha artifact = AlphaScreen signal interference with preloaded methylated product, dose response, artefact control for NSD2 inhibitor project, biochemical, cherry-picked samples. shares compounds with NSD2 HMT inh. AlphaScreen artifact counterscreen, preloaded methylated H4 peptide. AC35, µM (series often up to 10 µM), for the others: top-dose activity change, negative = signal loss. actives 9.4% (n = 1,500). AID 1053174, 2014; call rule not given here
Starred values were filed as active, the others as inactive; ? = inconclusive; / = no result given; [ ] = another dose, or the depositor's remark. A selection: hits, their analogues and other compounds. The true share with any hit is near 4.1%.

SMILES	Casp6 inh	PglD DTNB	NSD2 HMT inh	ALR inh	HIV Env fusion	CFTR F508del cor	Alpha artifact
COCCCNC1=C(Cl)C(=O)c2ccccc2C1=O	18	-3	68*	-45	10	-4	-6%
O=c1cc(-c2ccccc2Cl)oc2cc(O)cc(O)c12	4	-1	/	-1	-82	3	/
O=C1CCCC2=C1C(c1ccc(O)c(O)c1)c1c(ccc3ncccc13)N2 (stereo unspecified)	62*	/	77*	100*	16	4	0%
Cc1nnc(Sc2cc(NCCO)c([N+](=O)[O-])c3nonc23)s1	9	/	60*	/	0	-11	-3%
Nc1ncc(Br)cc1S(=O)(=O)NCCC(=O)N1CCN(c2ccccn2)CC1	-7	1	-3	2	/	0	/
COCCNC(=O)c1cc(-c2ccccc2C)n(CC2CC(c3cccc([N+](=O)[O-])c3)=NO2)n1 (stereo unspecified)	1	-2	/	-3	24	4	/
Cc1noc(C)c1NC(=O)Nc1ccc2c(c1)C(=O)N([C@H](C)CO)C[C@H](C)[C@@H](CN(C)C(=O)Nc1ccccc1)OCCCC[C@@H](C)O2	1	1	/	/	0[16.7 µM]	-3	/
COc1cc(-c2nnn(Cc3ccccc3C)n2)cc(OC)c1OC	0	-1	54*	-3	-6	1	-1%
O=C(NCc1ccccc1)c1c[nH]c2ccc(S(=O)(=O)Nc3ccc4c(c3)OCCO4)cc2c1=O	/	0	-1	-1	/	/	/
O=C(CSc1nc2nn(-c3ccccc3)c(=O)c-2c2n1CCCCC2)c1ccc(O)c(O)c1	/	-1	94*	92*	/	/	7.9µM*
CN(C)S(=O)(=O)c1ccc(Cl)c(C(=O)OCC(=O)c2ccco2)c1	2	7	55*	0	/	1	1%
O=C1CC2(CCCCC2)CC(=O)N1CCc1ccccc1	2	-2	75*	/	-8	0	1%
O=[N+]([O-])c1ccc(N/N=C/c2sc(N3CCOCC3)nc2-c2ccccc2)c(S(=O)(=O)Nc2ccc(Cl)cc2)c1	-5	/	3	/	17	-2	/
CCCC(=O)Nc1ccc2c(c1)C(=O)N(C)C[C@H](OC)[C@H](C)CN(Cc1ccccc1)[C@@H](C)CO2	-5	2	/	/	-26[16.7 µM]	-2	/
O=C(NNC(=S)NC1CCCCC1)c1cccs1	/	3	-2	?	-8	-2	/
N=C1/C(=C\c2coc3ccccc3c2=O)C(=O)N=C2SC(c3ccncc3)=NN12	41*	-2	98*	/	1	1	-3%
O=C(CC1C(=O)N(c2ccccc2)C(=S)N1c1ccccc1)c1ccc(Br)cc1 (stereo unspecified)	-8	/	50*	0	1	0	2%
CCN(CC)CCCN=Cc1c(-c2ccccc2)[nH]n(-c2nc3ccccc3s2)c1=O	-33	/	75*	98*	-24	-2	-5%
Cc1ccc(NC(=O)CN(C)CCOc2ccccc2)c([N+](=O)[O-])c1	1	2	75*	4	-5	-3	-1%
Cc1noc(C)c1NC(=O)N(C)C[C@H]1OCCCC[C@H](C)Oc2ccc(NS(C)(=O)=O)cc2C(=O)N([C@@H](C)CO)C[C@H]1C	/	-1	/	/	-18[16.7 µM]	2	/
C=CCn1c(-c2ccc(OC)cc2)nc2nc3ccccc3nc21	/	3	67*	-4	-87	/	1%
O=C1CN(Cc2ccccc2)C[C@H]2[C@@H](c3ccc(Br)cc3)[C@@H](CO)N12	0	/	/	/	/	0	/
CCOc1ccc(C(=O)NCc2ccco2)cc1	/	2	-3	33	12	/	/
Cn1c(NCc2cc(Br)ccc2O)nc2ccccc21	/	1	-3	43	16	/	/
CC1(C)C=C2C(=NN(c3ccccc3)C(N)=C2C#N)CO1	84*	2	100*	/	-3	0	-9%
